Values joined by “and” are separate entries in the source; they are usually repeats but may differ in a detail not shown here. Equal values may be shown once. Unmarked numbers belong to inactive results. The rule behind the calls is not given here.
Biological target: L-lactate dehydrogenase (Plasmodium falciparum (isolate CDC / Honduras)) (UniProt Q27743)
Test: PfLDH activity inhibition – cell lysate, 3D7 strain, counter-screen for P. falciparum growth inhibition project (AID 2304);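 note: 0% = vehicle and 100% = reference inhibitor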
Conditions: P. falciparum 3D7 crude extract, LDH APAD/NBT absorbance; at 2 µM; hits give high values

Sequence of L-lactate dehydrogenase (Plasmodium falciparum (isolate CDC / Honduras)) (Q27743 whole entry, looked up): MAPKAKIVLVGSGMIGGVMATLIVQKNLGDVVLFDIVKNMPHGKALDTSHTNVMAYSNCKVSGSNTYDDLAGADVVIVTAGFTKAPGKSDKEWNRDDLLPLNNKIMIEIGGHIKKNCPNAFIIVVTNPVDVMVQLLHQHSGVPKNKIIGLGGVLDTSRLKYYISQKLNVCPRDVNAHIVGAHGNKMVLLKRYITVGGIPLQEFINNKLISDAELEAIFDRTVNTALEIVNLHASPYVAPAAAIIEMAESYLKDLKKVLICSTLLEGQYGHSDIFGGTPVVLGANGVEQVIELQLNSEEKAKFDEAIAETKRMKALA

| SMILES | inhibition |
| --- | --- |
| COCCNCc1ccc(-c2ccc(CN(C(=O)Nc3ccccc3)C3CCN(Cc4ccccc4)CC3)cc2)cc1 | -5% |
| Cc1csc(-c2ccc3[nH]cc(C4=CCN(C)CC4)c3c2)n1 | -3% |
| CCCCn1c(C)c(C(=O)OCC)c2cc(OC(C)=O)c(Br)cc21 | -1% |
| Cc1csc(NC2=NCCN2)n1 | 0% |
| O=[N+]([O-])c1ccc(Oc2c(Cl)cc(S(=O)(=O)NC3CCC(CN4CCC(c5c[nH]c6ccccc56)CC4)CC3)cc2Cl)c(Cl)c1 (stereo not given) | -4% |
| CN1CC=C(c2c[nH]c3ccc(OCc4ccccc4)cc23)CC1 | -2% |
| COc1ccc(CC(C)NCC(O)c2ccc(Cl)c(Cl)c2)cc1 (stereo not given) | 6% |
| COC(=O)c1ccc(CC(C)NCC(O)c2ccccc2Cl)cc1 (stereo not given) | 1% |
| Cc1cc(C(=O)NC2CCN(CC3(c4ccc(Cl)cc4)CCC3)CC2)on1 | -3% |
| O=C(/C=C/c1cc(F)cc(C(F)(F)F)c1)N1CCC(CN2CCC(c3c[nH]c4ccccc34)CC2)CC1 | 3% |
| CS(=O)(=O)Nc1ccc2[nH]cc(C3CCN(CC4CCC(NC(=O)/C=C/c5ccc(Cl)c(Cl)c5)CC4)CC3)c2c1 (stereo not given) | -3% |
| c1ccc2c(NCCCCCCCCCNc3c4ccccc4nc4ccccc34)c3ccccc3nc2c1 | -6% |
| CC(Cc1ccc(Oc2ccccc2)cc1)NCC(O)c1cccc(C(F)(F)F)c1 (stereo not given) | 4% |
| COC(=O)/C=C/c1ccc(C[C@@H](C)NC[C@H](O)c2cccc(C(F)(F)F)c2)cc1 | -6% |
| CC[C@H]1CN2CC[C@H]1C[C@H]2[C@H](O)c1cc(-c2ccccc2C)nc2ccc(OC)cc12 | 2% |
| O=C(/C=C/c1cccc2ccccc12)NC1CCC(CN2CCC(c3c[nH]c4ccccc34)CC2)CC1 (stereo not given) | 5% and -3% |
| CN(c1cc(NC(=O)c2cccs2)ccn1)C1CCN(Cc2ccccc2)CC1 | -1% |
| Oc1ccccc1CNCC(O)c1cc(C(F)(F)F)cc(C(F)(F)F)c1 (stereo not given) | 4% |
| Cn1cc(CN2CCC(CCOC(c3ccccc3)c3ccccc3)CC2)cn1 | -5% |
| COc1ccc(-c2ccccc2)cc1NC(=S)NC1CCC(CN2CCC(c3c[nH]c4ccccc34)CC2)CC1 (stereo not given) | -7% and -5% |

| SMILES | inhibition |
| --- | --- |
| C=CCOc1ccccc1CNCC(O)c1cccc(C(F)(F)F)c1 (stereo not given) | -1% |
| O=C(Nc1ccc(Oc2ccccc2)cc1)NC1CCC(CN2CCC(c3c[nH]c4ccccc34)CC2)CC1 (stereo not given) | 4% |
| CC[C@H]1CN2CC[C@@H]1C[C@H]2[C@H](O)c1cc(N2CCC(CO)CC2)nc2ccc(OC)cc12 | -1% |
| O=[N+]([O-])c1ccc(Oc2c(Cl)cc(S(=O)(=O)N3CCC(CN4CCC(c5c[nH]c6ccccc56)CC4)CC3)cc2Cl)c(Cl)c1 | -1% |
| OC(CNC1CCCCCCC1)c1ccc(Cl)c(Cl)c1 (stereo not given) | -5% |
| Cc1[nH]c2ccccc2c1C1=CCN(CCCCCC23CCCc4cccc(c42)NC3=O)CC1 (stereo not given) | 5% |
| CC[C@H]1CN2CC[C@H]1C[C@H]2C(O)c1cc(OC)nc2ccccc12 (stereo not given in full) | -1% |
| CCCc1c(C(=O)NC2CCC(CN3CCC(c4c[nH]c5ccccc45)CC3)CC2)cnn1-c1c(Cl)cc(Cl)cc1Cl (stereo not given) | -5% |
| C/C=C1/CN2CC[C@H]1C[C@H]2[C@H](O)c1ccnc2ccc(OC)cc12 | 0% |
| O=C(/C=C/c1ccc(Cl)c(Cl)c1)NCCCCCN1C2CCC1CC(c1c[nH]c3ccccc13)C2 (stereo not given) | -1% |
| C1=C(c2c[nH]c3ccccc23)CCN(Cc2ccccc2)C1 | -1% |
| CC[C@H]1CN2CC[C@H]1C[C@H]2[C@H](O)c1cc(-c2ccc(F)cc2)nc2ccc(OC)cc12 | 5% |
| Cc1[nH]c2ccccc2c1C1=CCN(CCN2CCCc3c(Br)cccc3C2=O)CC1 | -1% |
| CN1CCC(N(C)c2nccc(N3CCN(Cc4cncn4Cc4ccccc4)CC3)n2)CC1 | 3% |
| CCCCCCCc1cc(O)c2c3c(c(=O)oc2c1)CN(C)CC3 | 3% |
| O=C(/C=C/c1cccs1)NC1CCC(CN2CCC(c3c[nH]c4ccccc34)CC2)CC1 (stereo not given) | -1% |
| CN(C)CCCn1cc(C(=O)OC2C[C@H]3CC[C@@H](C2)N3C)c2cc(-c3ccccc3)ccc21 (stereo not given in full) | 0% |
| O=C(c1cc(C(F)(F)F)cc(C(F)(F)F)c1)N1CC[C@H](CCN2CCC3(CC2)C(=O)NCN3c2ccccc2)C[C@H]1Cc1ccc(Cl)c(Cl)c1 | -4% |
| Cc1cc(O)cc2c(C3CCN(CC4CCC(NC(=O)/C=C/c5ccccc5Cl)CC4)CC3)c[nH]c12 (stereo not given) | 1% |
| CC[C@H]1CN2CC[C@H]1C[C@H]2[C@H](O)c1ccnc2ccc(C#N)cc12 | 5% |

Reference: PubChem BioAssay
